# Measured values: PubChem BioAssay AID686979 (National Center for Advancing Translational Sciences (NCATS), 2013)
# Out of some 420,000 compounds screened, about 50,000 (12%) were called active. Entries that show only a call come without a potency. About 26% were inconclusive and are not listed. The sample holds actives, similar compounds and a random draw of the others, so the mix is not that of the screen. Calls follow the shape of the dose curve; as a rule, active = well fitted inhibition curve with a large enough effect; inconclusive = small, poorly fitted or top-dose-only effect; inactive = flat fitted curve, though single readings scatter.
# Assay: qHTS for Inhibitors of human tyrosyl-DNA phosphodiesterase 1 (TDP1): qHTS in cells in presence of CPT; also: nearly all actives have a fitted effect of over 55% in size
# Settings: chicken DT40 Tdp1-/-;hTDP1 cells + 20 nM CPT, ATP luminescence, 48 h; series mostly up to 46.2 µM
# Description: Human tyrosyl-DNA phosphodiesterase 1 (TDP1) is a novel repair gene, and we propose to use it as a new target for anticancer drug development. TDP1 is not an essential protein, but under treatment with topoisomerase I poison (camptothecin: CPT), TDP1 works as a critical factor for cell survival. To directly identify novel TDP1 inhibitors active in a cellular environment, we have knocked-out the Tdp1 gene in chicken DT40 cells (Tdp1-/-) and generated a complemented counterpart cells that contains a stable transfection of the human TDP1 gene (Tdp1-/-;hTDP1 cells). For the primary screen, Tdp1-/-;hTDP1 cells will be exposed to small molecules in the presence or absence of CPT, and their growth kinetics will be evaluated after 48 hours by measuring ATP activity. […] The hit compounds will then be evaluated in the presence or absence of CPT using Tdp1-/- cells. […] In tertiary assays, biochemical gel-based assays will be used to assess whether the hit compounds specifically target TDP1. To this end, we have screened this cell line against the MLSMR in two primary screens. In one screen we add CPT and in the other we screen in the absence of CPT; this AID represents the screen where CPT was present. NIH Chemical Genomics Center [NCGC] NIH Molecular Libraries Probe Centers Network [MLPCN] MLPCN Grant: MH095538 Assay Submitter (PI): Yves Pommier, NCI
# DT40-hTDP1 cells with 20 nM Camptothecin (add 20 microL of 1 mM CPT stock in 1 L of cell culture medium) were dispensed at 400 cells/5microL/well in tissue culture treated 1536-well white wall/solid bottom assay plates (Greiner Bio-One North America, NC, U.S.A.) using a Multidrop Combi 8 channel dispenser (Thermo Fisher, Waltham, MA, USA). 23 nL compounds and controls were transferred using the pin tool (Kalypsys, San Diego, CA, USA) to the assay plates. The assay plates were then incubated at 37 masculineC for a minimum 48 hr. Three microL of Cell Titer Glo solution was added to the plates and incubated at RT in dark for 30 min. Luminescence was read using ViewLux (Perkin Elmer) with 1 sec exposure slow speed, high gain and 2x binning.
# Potency is read from the fitted curve at half-maximal effect.
row,SMILES,Potency
1,Cc1c(C(C)CCCO)oc(=O)c2c1Oc1c(C)c(C(C)C[C@@H](C)O)oc(=O)c1C2 (stereo not given in full),inactive
2,O=C(CCn1c(=O)[nH]c2ccccc2c1=O)NCCCN1CCN(c2cccc(Cl)c2)CC1,20.6 µM (active)
3,O=C(c1csnn1)N1CCC2(CC1)CN(c1ncccn1)C2,inactive
4,COc1ccc(N(CC(=O)Nc2ccc(C)cc2C)S(=O)(=O)c2ccccc2[N+](=O)[O-])c(OC)c1,inactive
5,CC(CC(=O)Nc1ccc(F)cc1F)S(=O)(=O)c1ccc2c(c1)NC(=O)CO2 (stereo not given),inactive
6,Cc1cccc(Cn2c(=O)n(CCC(=O)NCCc3ccc(Cl)cc3)c(=O)c3sccc32)c1,inactive
7,Cn1c(=O)c2c(nc(NCCc3ccccc3)n2Cc2ccccc2)n(C)c1=O,5.8 µM (active)
8,CCOC(=O)C1CCN(c2csc3ccc(C)cc3c2=O)CC1,inactive
9,Cn1cc(C(=O)NCc2ccccc2F)cn1,inactive
10,CCOc1ccc(CNC(=O)c2ccc3nc(CC)c(CC)nc3c2)cc1OC,inactive
11,O=C(OCCN1C(=O)c2ccccc2C1=O)Oc1ccccc1,inactive
12,CNS(=O)(=O)c1ccc(NC(=O)Nc2ccc3c(c2)OCO3)cc1,inactive
13,O=C(Cn1cnc2cc([N+](=O)[O-])ccc2c1=O)NC(=O)NCc1ccccc1,inactive
14,Cc1ccsc1C(=O)OCC(=O)Nc1cccc(F)c1,inactive
15,CCN1N=C(c2ccccc2)CCC1=O,inactive
16,CSc1ccc(/C=N/N2CCN(Cc3ccccc3Cl)CC2)cc1,inactive
17,O=C(CN1CCCCCC1)Nc1c(Cl)cc(Cl)cc1Cl,inactive
18,C[C@@H]1ON(C)[C@H]2C[C@H]3c4cc(N5CCN(C)CC5)ccc4CCN3C(=O)[C@@H]12,inactive
19,Cc1cc(C(=O)N/N=C/c2ccccn2)c2ccccc2n1,inactive
20,Cc1cc(C)nc(N/N=C/c2c(CO)cnc(C)c2O)n1,inactive
21,CC(C)NC(=O)c1nn(-c2ccccc2F)nc1CO,inactive
22,Cc1ccccc1OCC(=O)NCC(=O)OCC(=O)c1ccc2ccccc2c1,inactive

row,SMILES,Potency
1,COc1ccc2c(c1)c(C(=O)N/N=C/c1cccs1)c(C)n2C,9.2 µM (active)
2,CCOC(=O)C1(CCOC)CCN(Cc2ccc(C(=O)OC)cc2)CC1,inactive
3,O=C(CSCc1ccccc1)Nc1ccccc1,inactive
4,COc1ccc(C2C(=O)N(C3CCCCCC3)CC(=O)N2CCc2ccc(Cl)cc2)cc1OC (stereo not given),23.1 µM (active)
5,COc1ccc(CC(=O)N2N=C(C)CC2(O)C(F)(F)F)cc1 (stereo not given),2.91 µM (active)
6,COc1ccc(Nc2cc(=O)oc3ccccc23)cc1,2.91 µM (active)
7,CCOc1cc(/C=C(\C#N)C(=O)Nc2ccccc2C)ccc1OCc1cc(=O)n2nc(CC)sc2n1,inactive
8,COc1cccc(-c2coc3cc4oc(=O)c(CC(=O)O)c(C)c4cc23)c1,inactive
9,C[C@H]1CN([C@@H](C)CO)C(=O)CCCn2cc(nn2)CO[C@@H]1CN(C)S(=O)(=O)c1cccc(C#N)c1,inactive
10,O=C1/C(=C/c2ccc(F)cc2)SC(=S)N1NS(=O)(=O)c1ccccc1,inactive
11,CCCCCn1c(CCCNC(=O)c2ccccc2OC)nc2ccccc21,20.6 µM (active)
12,COCCNC(=O)C1CCCN(Cc2ccccc2Cl)CC1 (stereo not given),inactive
13,O=c1o[nH]c(-c2ccccc2)c1N=Nc1c(F)cccc1Cl,inactive
14,Cc1ccc(S(=O)(=O)CCC(=O)Nc2nnc(CC(C)C)s2)cc1,20.6 µM (active)
15,CCCCCCNC(=O)O[C@H]1CN(C(=O)OC(C)C)N(C(=O)OC(C)C)[C@@H]2CN(S(=O)(=O)c3ccc(C)cc3)C[C@]12O,18.4 µM (active)
16,Cn1c(=O)c2c(nc(N/N=C/c3cccs3)n2Cc2ccc(Br)cc2)n(C)c1=O,20.6 µM (active)
17,C/C(Cc1ccccc1)=N\NC(=O)CNC(=O)c1cccc(Br)c1,inactive
18,CC(=O)Nc1cccc(C(=O)OCC(=O)c2ccc3c(c2)OCO3)c1,inactive
19,Cc1ccc2[nH]c(C(=O)O)c(NC(=O)c3ccccc3[N+](=O)[O-])c2c1,inactive
20,COc1ccc(S(=O)(=O)N2CCCC2CNC(=O)C(=O)NC2CC2)cc1 (stereo not given),inactive
21,CCC(=O)c1ccc(OCC(O)CN2CC(C)OC(C)C2)cc1 (stereo not given),inactive
22,Cc1ccc(C(=O)OCC(=O)NC(=O)Cc2ccccc2)c(O)c1,inactive

row,SMILES,Potency
1,Fc1ccccc1CNC(=S)Nc1ccc(Cl)cc1,20.6 µM (active)
2,Cc1cccc(C(=O)Nc2ccc(C(=O)N/N=C/c3cccc(C)n3)cc2)c1,inactive
3,COc1ccc(S(=O)(=O)NCC(=O)NC2CC2)cc1OC,inactive
4,CCc1cc2c(=O)n(-c3ccccc3)c(SCC(=O)O)nc2s1,inactive
5,CSc1nnc(CNC(=O)c2ccccc2)n1-c1ccc(F)cc1,inactive
6,O=C(COc1ccc2c3c(c(=O)oc2c1)CCCC3)NCC(O)c1ccccc1 (stereo not given),20.6 µM (active)
7,C#CCOCCOCCOCCNc1nc(N2CCN(C(=O)C([C@@H](C)O)n3cc([C@@H](N)CCCCN)nn3)CC2)nc(N2CCN(C(=O)[C@H](CCCCN)n3cc(CN)nn3)CC2)n1 (stereo not given in full),inactive
8,CC(C)C[C@@H](CO)N1CCN(Cc2ccc(O)cc2)CCC1=O,inactive
9,O=C1C=C(c2ccccc2)CCC1,inactive
10,CCc1ccccc1NC(=O)c1cc(-c2ccc3c(c2)OCO3)on1,inactive
11,O=C(NNS(=O)(=O)Cc1ccccc1)c1ccc([N+](=O)[O-])cc1,inactive
12,COC(=O)c1sc(-c2ccc(C(C)(C)C)cc2)cc1NC(=O)/C=C/C(=O)O,4.61 µM (active)
13,CCCCN1C(=O)C(=O)N(CC(=O)Nc2cccc(C(C)=O)c2)C1=O,inactive
14,O=S(=O)(NCc1cccnc1)c1ccc(Br)s1,inactive
15,O=C(COC(=O)c1ccc(Oc2ccccc2)cc1)Nc1nnc(-c2ccccc2)o1,inactive
16,CCc1cccc(CC)c1NC(=S)NCc1ccc2[nH]c(C)cc2c1,23.1 µM (active)
17,CC(=O)c1cc(C#N)c(N2CC(C)OC(C)C2)nc1C (stereo not given),inactive
18,CC1CCCCC1NC(=O)CN1CCC(O)(c2ccc3c(c2)OCO3)CC1 (stereo not given),inactive
19,COc1ccc(C(=O)NC2CCCc3c2cnn3-c2cccc(C)c2C)c(OC)n1 (stereo not given),10.3 µM (active)
20,O=C(/C=C/c1ccc([N+](=O)[O-])o1)NNC(=O)c1ccc(F)cc1,3.26 µM (active)
21,CC(=O)c1ccc(N2CCN(CC(O)c3ccccc3)CC2)cc1 (stereo not given),inactive
